# Most compounds without a hit are left out; they make up all but 1.8% or so of the library.
# PABP1 MLLE inh: inhibitors of PABP1 MLLE–PAM2 peptide binding, primary screen, biochemical, fluorescence polarization, FITC-PAM2, GST-MLLE; inhibition, % at 20 µM; 360,000 compounds, 0.36% hits; in the data active = inhibition above about 35%, passing the limit was not always enough
# PABP FP inh: PABP poly(A) RNA binding inhibitors, primary screen, biochemical, fluorescence polarization, uHTS; calls only at 35 µM; 290,000 compounds, 1% hits; AID 2014, 2009;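 also: calls also rest on retests at 20 µM and on dose response follow-up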
# eIF4H inh: human eIF4H binding inhibitors, primary screen, translation initiation inhibitor project, biochemical, uHTS, fluorescence polarization; inhibition, % at 35 µM; 290,000 compounds, 0.94% hits; AID 2012, 2009; eIF4H fluorescence polarization binding assay;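 also: calls also rest on retests at 20 µM and on dose response follow-up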
# MEX-5 binding: MEX-5 zinc finger RNA-binding disruptors – biochemical, C. elegans, fluorescence polarization, MLPCN library, primary screen; Zinc finger protein mex-5 (Caenorhabditis elegans), Q9XUB2; AID 1832, 2009; 300,000 compounds, 0.38% hits; activity score (negative = inhibition of binding), % at 10 µM; MEX-5/FITC-TCR2 RNA binding; hits give low values;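 active = inhibition past about -25% in most replicates, and total fluorescence under double the plate's negative control median, limit read from the data; inconclusive = replicates evenly split on the limit, or fluorescence at least double controls; inactive = too little inhibition in most replicates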
# Target sequence (Q9XUB2 whole entry, looked up): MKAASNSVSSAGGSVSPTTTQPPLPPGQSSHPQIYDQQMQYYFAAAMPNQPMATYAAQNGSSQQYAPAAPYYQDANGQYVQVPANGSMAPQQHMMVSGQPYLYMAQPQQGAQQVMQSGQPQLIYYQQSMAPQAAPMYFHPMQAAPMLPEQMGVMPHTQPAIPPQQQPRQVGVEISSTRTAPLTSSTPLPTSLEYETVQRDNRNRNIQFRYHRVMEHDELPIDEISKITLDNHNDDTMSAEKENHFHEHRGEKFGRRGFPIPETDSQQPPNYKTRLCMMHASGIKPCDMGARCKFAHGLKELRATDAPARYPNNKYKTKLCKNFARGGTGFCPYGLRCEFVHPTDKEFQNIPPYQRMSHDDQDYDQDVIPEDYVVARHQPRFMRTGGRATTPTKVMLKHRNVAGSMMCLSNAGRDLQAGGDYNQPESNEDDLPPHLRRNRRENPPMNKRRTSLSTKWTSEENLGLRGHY
# EBV gp42 inh: Epstein-Barr virus gp42 inhibitors, primary screen, biochemical, uHTS, fluorescence polarization; 220,000 compounds, 0.42% hits; inhibition, % (tested at 21.74 µM); Fluorescence polarization binding assay, mP read-out; Glycoprotein 42 (Epstein-Barr virus (strain AG876)), Q1HVG2; AID 1085, 2008; in the data active = inhibition above about 50%
# Hits are given with their value; - = inactive; ? = inconclusive; . = not tested or not shown; + = active, no number. Unless noted, no rule for the calls is given here.
SMILES,PABP1 MLLE inh,PABP FP inh,eIF4H inh,MEX-5 binding,EBV gp42 inh
Cc1ccc(N2C(=O)CC(Sc3nccc(C)n3)C2=O)cc1 (stereo not drawn),-,-,-,-,.
CCN(CC)C1CCN(C(=O)c2ccc(OC3CCN(C(=O)CCOC)CC3)cc2)C1 (stereo not drawn),-,.,.,.,.
CCCn1c(SCC(=O)NC(=O)NCc2ccco2)n[nH]c1=O,.,+,74.0,.,-
Nn1c(SCC(=O)NC(=O)NCc2ccco2)nnc1-c1ccc(OC(F)F)cc1,-,-,-,-,62.3
Cc1cn([C@H]2C[C@H](O)[C@@H](CNCc3ccc(-c4cc(Cl)ccc4C(F)(F)F)o3)O2)c(=O)[nH]c1=O,-,.,.,.,.
O=C(CC1CC2CCC1C2)N1CCN(S(=O)(=O)c2ccc(F)cc2)CC1 (stereo not drawn),-,.,.,.,.
CC(=O)C1=C(O)C(=O)N(c2ccc(F)cc2)C1c1ccc(C)cc1 (stereo not drawn),-,-,-,-,.
O=c1nc(/C=C/c2cccn2-c2ccc([N+](=O)[O-])cc2)cc(C(F)(F)F)[nH]1,-,+,60,-,-
COc1cc2ccccc2cc1C(=O)N/N=C/c1cccs1,-,.,.,.,.
CN(CC(=O)NC(=O)NCc1ccco1)Cc1nc2ccccc2c(=O)[nH]1,-,+,69,-,-
CCNc1nc(SCC(N)=O)nc2sc3c(c12)CCN(C)C3,-,+,-,-,.
Cc1cc(NS(=O)(=O)c2ccc(NC(=S)NC(=O)c3ccc(F)cc3)cc2)no1,39.8,-,-,-,-
CC(C)OCCc1cccc[n+]1[O-],-,.,.,.,.
CCOc1ccc(Nc2nc(Cc3nnc(SCC(=O)O)o3)cs2)cc1,-,-,48,-,-
COc1ccc(/C=C2\SC(=S)N(CCC(=O)Nc3ccccc3C(=O)O)C2=O)cc1,-,-,-,-,.
COC(=O)/C=C(\C)N=Nc1c(O)[nH]c2ccccc12,-,+,8.6,-,-
Cc1occc1-c1nnc(SCC(=O)c2cc3ccccc3oc2=O)o1,-,-,60,-,-
O=C(NC(=S)Nc1ccccc1)c1cncc(C#Cc2ccccc2)c1,40,-,-,-,-
Cc1nc(CC(=O)N/N=C/c2ccc(OCC(=O)O)cc2)cs1,-,-,-,-,-
CC1=C(C(=O)N2CCCCCC2)CC(CC(=O)NC2CC2)C(=O)N1Cc1ccccc1 (stereo not drawn),-,.,.,.,.
CCCCCCCNC1=CC(=O)CC(c2ccco2)C1 (stereo not drawn),-,+,93.1,-,-
O=C1NC(c2ccco2)Nc2sc3c(c21)CCN(Cc1ccccc1)C3 (stereo not drawn),-,+,116,.,-
Cc1ccc(-c2ccc(/C=C(\C#N)C(=O)Nc3cc(C)nn3-c3ccccc3)o2)cc1,.,-,-,?,120.1
COc1ccc(-n2nc3ccc(N)cc3n2)cc1Cl,-,+,55.3,-,.
Cc1csc(-c2ccc3cc(Cl)cc(Cl)c3n2)n1,-,.,.,.,.
SMILES,PABP1 MLLE inh,PABP FP inh,eIF4H inh,MEX-5 binding,EBV gp42 inh
COc1ccccc1C(=O)NC(CCSC)C(=O)OCC(=O)c1ccc[nH]1 (stereo not drawn),-,+,60,-,-
COc1ccc(C(C)(NC(C)=O)c2nc(-c3cccc(F)c3)cs2)cc1 (stereo not drawn),-,.,.,.,.
O=C(Nc1ccn(C2CCC(CO)O2)c(=O)n1)c1ccccc1 (stereo not drawn),-,.,.,.,.
O=C(O)Cc1ccc(N=Nc2c(O)c(C(=O)O)cc3ccccc23)cc1,-,+,76.9,-,-
COc1ccccc1N1CCN(S(=O)(=O)c2c(C)[nH]c(=O)[nH]c2=O)CC1,-,-,-,.,-
CCc1nc2c(OCc3ccc(F)c(F)c3)cccn2c1N(C)C(=O)c1cccs1,-,.,.,.,.
COC(=O)c1cc(C)nc2c1c(C)nn2-c1ccccc1,-,.,.,.,.
COc1ccccc1NC(C)=[N+](C)CCNS(=O)(=O)c1ccc(Cl)cc1,-,+,-,-,.
O=C(COC(=O)c1cncc(Br)c1)NCc1ccccc1Cl,-,+,-,-,-
CN=C1S/C(=C\c2ccc(N3CCCC3)c(F)c2)C(=O)N1C,-,-,-,-59.1,-
O=C(Cn1cnnn1)Nc1cccc(S(=O)(=O)N2CCCCC2)c1,-,-,19,-,-
c1ccc(COc2cccc(-c3cc4nc(NCCc5ccncc5)ccn4n3)c2)cc1,-,.,.,.,.
Cc1nc(NC(=O)C2CC2)sc1C(=O)Nc1ccccc1,-,-,-,-,.
COc1c(O)cccc1[C@H](O)C1CCN(CCc2ccc(F)cc2)CC1,77,.,.,-39,.
COc1ccc(NC(C)=[N+](C)CCNS(=O)(=O)c2ccc(Cl)cc2)cc1Cl,-,.,.,-,.
O=C(COC(=O)Cc1ccc(Cl)c(Cl)c1)NCCc1ccccc1,-,.,.,.,.
O=C(NCc1cccnc1)c1cc(C2CCCN(S(=O)(=O)c3cccs3)C2)on1 (stereo not drawn),-,.,.,.,.
O=C(CSC1=NCCS1)Nc1nc2ccccc2s1,42,-,-,-,-
NS(=O)(=O)c1ccc(-c2cccc(/C=C3\SC(=O)NC3=O)c2)cc1,-,-,-,-36,.
CCOC(=O)C1=CCN(S(=O)(=O)c2ccc(C)cc2)C1c1cccc(Cl)c1 (stereo not drawn),-,.,.,.,.
O=C(Oc1ccc(-c2nnco2)cc1)c1cc(S(=O)(=O)N2CCOCC2)ccc1F,-,.,.,.,.
COc1cnc(SCC(=O)O)[nH]c1=O,-,+,-,-,-
S=c1sscc1-c1ccccc1,-,.,.,.,.
CS(=O)(=O)N1CCN(c2ccc([N+](=O)[O-])c(NCc3ccc(Cl)cc3)c2)CC1,-,+,+,-,-
CCOC(=O)N1CCN(C(=O)CNS(=O)(=O)c2cccs2)CC1,-,-,-,-,-
SMILES,PABP1 MLLE inh,PABP FP inh,eIF4H inh,MEX-5 binding,EBV gp42 inh
CCc1nc2ccc(C(=O)N3CCN(C(C)=O)CC3)cn2c1N(CC)C(=O)NCCc1ccccc1,-,.,.,.,.
CCN1C=C(Cc2cccs2)C2=C(C1)C(c1cccs1)C(C#N)=C(N)O2 (stereo not drawn),-,+,93.3,-,-
Cn1c2c(c(=O)n(C)c1=O)CS(=O)c1ccccc1N2 (stereo not drawn),-,.,.,.,.
CC(C)(C)OC(=O)NCCCC[C@H](NC(=O)c1nc[nH]c1C(=O)NCc1ccccc1)C(=O)OC(C)(C)C,-,-,-,-,-
Cc1c(C(=O)OCC2CCCO2)[nH]c2c1C(=O)CC(c1ccco1)C2 (stereo not drawn),-,+,90,-,-
CCOc1cc(Br)ccc1S(=O)(=O)N1CCC(C(N)=O)CC1,-,+,+,-,-
